Results filed as inconclusive are left out. Values without a mark were called inactive. Calls follow the shape of the dose curve; as a rule, active = well fitted curve in the direction sought with a large enough effect in the repeat runs; inconclusive = weak or mixed curves, or another doubt; inactive = no such curve, though single readings can be large or run the other way.
Test: Comparison of Janus kinase inhibitors to block the type I interferon pathway in human skeletal muscle cells: CTG Counterscreen
Conditions: human skeletal muscle cells viability, CellTiter-Glo ATP luminescence; series mostly up to 45.9 µM; activity change, negative = cytotoxicity: at the top concentration
Source text: Assay Submitter (PI): Travis B. Kinder Ph.D.
National Center for Advancing Translational Sciences (NCATS)
The family of Janus kinases (JAK1, JAK2, JAK3, TYK2) mediate signal transduction from cytokine receptors through phosphorylation and activation of intracellular signaling pathways and transcription factors. Small molecule antagonists of JAKs (jakinibs) have been developed with varying selectivity for the use in malignancies and immune regulation. […] We have assayed a library of 48 jakinibs for their ability to inhibit the JAK1/TYK2-dependent type I interferon (IFN) - major histocompatibility complex (MHC) class I pathway in human skeletal muscle cells genome-engineered to fuse a pro-luminescent HiBiT peptide to endogenous MHC class I.
The assay utilized CRISPR/Cas9 genome-engineered immortalized human myoblasts, C25cl48, where a pro-luminescent reporter HiBit was fused to the C-terminus of endogenous MHC class I allele HLA-B*08:01 (HLA-B HiBit myoblasts) (Kinder et al., 2020). HiBit is an 11 amino acid fragment of NanoLuc luminescent reporter (Promega Corporation), and when complexed to the larger LgBit fragment, the reconstituted enzyme produces light in the presence of furimazine substrate. Briefly, HLA-B HiBit myoblasts were plated into 1536-well plates, treated with 4.0 ng/ml human IFN-beta and 48 jakinibs in an 11-point, 1:3 titration with a high final concentration of 46 uM. After 24 hrs of treatment, cells were assayed by CellTiter-Glo Luminescent Cell Viability Assay (Promega) and luminescence measured by a ViewLux 1430 Ultra HTS (Perkin Elmer).
1. Kinder TB, Dranchak PK, Inglese J. High-Throughput Screening to Identify Inhibitors of the Type I Interferon-Major Histocompatibility Complex Class I Pathway in Skeletal Muscle. ACS Chem Biol. 2020 Jul 17;15(7):1974-1986. doi: 10.1021/acschembio.0c00343
PROTOCOL TABLE (as described by Inglese et al., 2007)
SEQUENCE No. (e.g., 1, 2, 3, etc.); PARAMETER (e.g., Cells, Incubation, Reagent, etc.); VALUE; DESCRIPTION
1a; Cells; 5 uL; Seed 250 cells/well with a Multidrop Combi (Thermo Scientific) into two Greiner 1536 well white/solid bottom, high base, TC plates (789173-F) in 5 ul/well of growth medium (GM) without dexamethasone into columns 1+2
1b; Cells; 5 uL; Seed 250 cells/well with a Multidrop Combi (Thermo Scientific) into two Greiner 1536 well white/solid bottom, high base, TC plates (789173-F) in 5 ul/well of GM without dexamethasone + 4 ng/ml IFN-beta into columns 3 - 48. Add metal lids with gas-exchange holes.
2; Incubate; 30 min; Incubate at 37C, 5% CO2, 95% RH
3; Compounds; 23 nl; Transfer DMSO control and library compounds in DMSO with Pin Tool (Wako)
4; Incubate; 24 hrs; Incubate at 37C, 5% CO2, 95% RH
5; Dispense; 2.5 ul; Add CellTiter Glo lytic reagent with a BioRAPTR FRD (Beckman Coulter)
6; Incubate; 10 min; Incubate in the dark at ambient temperature for lysis
7; Detector; 5 sec; Measure luminescence with ViewLux 1430 Ultra HTS (Perkin Elmer). Settings: Exposure = 2 sec, Gain = High, Speed = Slow, Binning = 2X
NOTES (numbers refer to sequence above)
1; HLA-B HiBit myoblasts cultured in GM - 4:1 ratio DMEM Glutamax (Thermo Fisher, 10566) : M199 (Thermo Fisher, 11150), 10% FBS (Hyclone Standard), 1% Pen/Strep, 50 ug/ml fetuin, 10 ng/ml hEGF, 1 ng/ml bhFGF, 10 ug/ml insulin, 0.4 ug/ml dexamethasone (supplements from Promocell, C-39360). […] Recombinant human IFN-beta (Peprotech, 300-02BC) was reconstituted in water, diluted in GM, and aliquots stored at -80C until day of use.
3; Control plate contained DMSO in columns 1 and 4, digitonin (Sigma, D141) cytotoxicity control in DMSO at 20 mM in column 2, and ruxolitinib (Selleckchem, S1378) inhibitor control in DMSO 16-point, 1:2 titration, high concentration = 17 mM in column 3. Digitonin and ruxolitinib stocks were reconstituted at 20 and 50 mM in DMSO and aliquots stored at -20C. […]

| SMILES | activity change, negative = cytotoxicity |
| --- | --- |
| CC1(C)CN(C(=O)c2ccc(-c3cccc4nc(NC(=O)C5CC5)nn34)cc2)C1 | 7.08% |
| CC(C)(O)C(=O)N1CCN(c2ccc(C(F)(F)F)c(C3=C(c4c[nH]c5ccccc45)C(=O)NC3=O)c2)CC1 | -7.18% |
| CC(C)(C)c1nc2c3cc[nH]c(=O)c3c3cc(F)ccc3c2[nH]1 | -11.6% |
| CC[C@@](C)(Nc1ccnc(-c2c[nH]c3ncccc23)n1)C(=O)NCC(F)(F)F | 5.31% |
| N#CCNC(=O)c1ccc(-c2ccnc(Nc3ccc(N4CCOCC4)cc3)n2)cc1 | -19.9% |
| CC(C)(C)NS(=O)(=O)c1ccc(-c2ccc3[nH]nc(N)c3c2)cc1 | 15.9% |
| C[C@@H]1CCN(C(=O)CC#N)C[C@@H]1N(C)c1ncnc2[nH]ccc12 | 3.19% |
| CN(C)c1ccc(Nc2nc(N)n(C(=O)c3c(F)cccc3F)n2)cc1 | -10.4% |
| NC(=O)c1cnc2[nH]ccc2c1NC1C2CC3C[C@H]1CC(O)(C3)C2 (some centres not stated) | 1.18% |
| CN1CCN(c2cccc(Nc3nc4c(-c5ccc(S(C)(=O)=O)cc5)cccn4n3)c2)CC1 | -4.5% |
| C=CC(=O)Nc1ccc(F)c(-c2ncnc3[nH]cc(C(=O)OCC)c23)c1 | 3.28% |
| CCCS(=O)(=O)NC1CC(N(C)c2ncnc3[nH]ccc23)C1 (configuration not stated) | 5.82% |
| N#C/C(=C\c1ccc(O)c(O)c1)C(=O)NCc1ccccc1 | 1.73% |
| CCS(=O)(=O)N1CC(CC#N)(n2cc(-c3ncnc4[nH]ccc34)cn2)C1 | 1.82% |
| COc1cc2ncnc(Nc3ccc(O)cc3)c2cc1OC | -2.03% |
| CCS(=O)(=O)N1CCN(c2ccc(Nc3ncc(C(N)=O)c(NC4CC4)n3)cc2)CC1 | 1.99% |
| O=C(Nc1ccc(-c2ccnc(Nc3ccc(N4CCOCC4)cc3)n2)cc1)[C@@H]1CCCN1 | 12.2% |
| CCn1c(C(=O)N(C2CC2)C2CC2)cc2c3c(ncn3C)c(Nc3cc(C)n(C)n3)nc21 | -17.3% |
| CC(C)(C)NC(=O)Nc1cccc(Nc2ncc(F)c(NC(C)(C)CO)n2)c1 | 6.2% |
| [2H]C([2H])([2H])NC(=O)c1nnc(NC(=O)C2CC2)cc1Nc1cccc(-c2ncn(C)n2)c1OC | -10.7% |
| Cc1cc(Nc2cc(CN3CCOCC3)c3nc(C)c(Cc4ccc(Cl)cc4F)n3n2)n[nH]1 | -19% |
| CC[C@@H]1CN(C(=O)NCC(F)(F)F)C[C@@H]1c1cnc2cnc3[nH]ccc3n12 | -28.6% |
| Cn1cc(Nc2nccc(N3C[C@H]4CC[C@@H](C3)N4C(=O)[C@@H]3CC3(F)F)n2)cn1 | -24.6% |
| CNS(=O)(=O)CC1CCC(N(C)c2ncnc3[nH]ccc23)CC1 (configuration not stated) | 15% |
| Cc1oncc1C(=O)Nc1ccc(C(F)(F)F)cc1 | -6.1% |
| N#CC[C@H](C1CCCC1)n1cc(-c2ncnc3[nH]ccc23)cn1 | 8.46% |
| O=C(Nc1ccnc(NC(=O)C2CC2)c1)c1c(Cl)cccc1Cl | 8.25% |
